{
  "source": "PubChem BioAssay AID540333",
  "about": "(Southern Research Specialized Biocontainment Screening …, 2011)",
  "note": "About 320 (3.2%) of roughly 10,000 compounds were called active. Rule as the data show it: active = CPE inhibition mostly above about 9.1% (no sharp cut-off); inactive = mostly below about 7.2%. The list comes from a sample in which actives are over-represented; it also holds similar structures and randomly drawn compounds.",
  "data": [
    {"assay": "antivirals protecting cells from dengue CPE – CPE readout, HTS (AID 540333)", "details": "Dengue virus CPE inhibition in host cells, at 20 µM; hits give high values", "values": [
      {"smiles": "Cc1ccc(SCC(=O)c2c(C)[nH]c3ccccc23)cc1", "CPE inhibition": "inactive"},
      {"smiles": "Cc1cccc(NC(=S)N/N=C2/CCCCc3ccccc32)c1", "CPE inhibition": "11.6% (active)"},
      {"smiles": "CCOC(=O)C1=C(C)NC(=O)C1CC(=O)O", "note": "(configuration not stated)", "CPE inhibition": "inactive"},
      {"smiles": "O=C(COC(=O)/C=C/c1ccccc1Cl)NC(=O)Cc1ccccc1", "CPE inhibition": "0.12% (inactive)"},
      {"smiles": "COc1ccc(CCNC(=O)COc2ccc(S(=O)(=O)NC3CCCCC3)cc2Cl)cc1OC", "CPE inhibition": "2.27% (inactive)"},
      {"smiles": "Cc1ccc(S(=O)(=O)Nc2ccc(NC(=O)Nc3ccc(F)cc3F)cc2)cc1", "CPE inhibition": "10.3% (inactive)"},
      {"smiles": "O=C(N/N=C/c1cc([N+](=O)[O-])ccc1O)NC12CC3CC(CC(C3)C1)C2", "CPE inhibition": "0.635% (inactive)"},
      {"smiles": "CC(=O)N1c2ccccc2[C@H](C)[C@H]1C", "CPE inhibition": "inactive"},
      {"smiles": "CCOc1ccccc1NC(=S)N(Cc1cc2ccc(C)cc2[nH]c1=O)CC1CCCN1CC", "note": "(configuration not stated)", "CPE inhibition": "inactive"},
      {"smiles": "COC(=O)c1ccc2nc(Nc3nc4ccc(F)cc4s3)sc2c1", "CPE inhibition": "1.64% (inactive)"},
      {"smiles": "CCOC(=O)C(=O)NNc1ccc(C)cc1", "CPE inhibition": "inactive"},
      {"smiles": "NNC(=O)c1ccc(COc2cccc3ccccc23)cc1", "CPE inhibition": "0.845% (inactive)"},
      {"smiles": "Cc1ccc(NC(=O)CCC(=O)NNS(=O)(=O)c2ccccc2)cc1C", "CPE inhibition": "inactive"},
      {"smiles": "O=C(Nc1cccc(Cl)c1)Nc1ccc2c(c1)C(=O)OC2", "CPE inhibition": "inactive"},
      {"smiles": "CCOC(=O)c1c(NC(=O)C2(C)Cc3ccccc3C(=O)O2)sc2c1CCCC2", "note": "(configuration not stated)", "CPE inhibition": "4.8% (inactive)"},
      {"smiles": "COCCCNC(=S)NC1CCCCC1", "CPE inhibition": "inactive"},
      {"smiles": "O=C1[C@H]2[C@@H](c3ccc(Cl)cc3)N3C(=O)N(c4cccc(Cl)c4)C(=O)[C@@]3(Cc3ccccc3)[C@H]2C(=O)N1C1CCCCC1", "CPE inhibition": "15.5% (active)"},
      {"smiles": "CC(C)C(=O)NC(=S)Nc1ccc(S(=O)(=O)N2CCCC2)cc1", "CPE inhibition": "inactive"},
      {"smiles": "O=C(NNC(=S)NCc1ccccc1)c1ccc(OC(F)F)cc1", "CPE inhibition": "0.96% (inactive)"},
      {"smiles": "COc1ccc(-c2csc3ncnc(Oc4ccc5c(C)cc(=O)oc5c4)c23)cc1", "CPE inhibition": "inactive"},
      {"smiles": "O=C1C(Cc2ccc(Br)cc2)SC(=Nc2ccccc2)N1c1ccccc1", "note": "(configuration not stated)", "CPE inhibition": "12.3% (active)"},
      {"smiles": "Cc1ccc(-c2cc3c(n2-c2ccc(C(=O)O)cc2)CCCC3=O)cc1", "CPE inhibition": "inactive"},
      {"smiles": "COc1cccc(-c2c(-c3cc(OC)cc(OC)c3)n(C)c3ccc(-c4ccc5[nH]ccc5c4)cc23)c1", "CPE inhibition": "2.75% (inactive)"},
      {"smiles": "CCCCCCn1nc(C(=O)Nc2nc3c(s2)CCCC3)c2ccccc2c1=O", "CPE inhibition": "29% (active)"},
      {"smiles": "COCCNC(=S)N1CCc2cc(OC)c(OC)cc2C1COc1ccc(C(C)C)cc1", "note": "(configuration not stated)", "CPE inhibition": "15.5% (active)"},
      {"smiles": "S=C(NCCc1ccccc1)N/N=C/c1ccccc1Cl", "CPE inhibition": "18.4% (active)"},
      {"smiles": "O=S(=O)(c1ccc(-c2csc(Nc3ccc(Br)cc3)n2)cc1)N1CCCC1", "CPE inhibition": "5.89% (inactive)"},
      {"smiles": "CCCCn1c(O)c(N=NC(=O)c2ccco2)c2ccccc21", "CPE inhibition": "inactive"},
      {"smiles": "CCOc1ccc(/C=N/OCC(=O)NC(c2ccccc2)c2ccccc2)cc1", "CPE inhibition": "13.1% (active)"},
      {"smiles": "COCCNC(=O)c1onc(CSc2ccc(F)c(F)c2)c1C(=O)NCCOC", "CPE inhibition": "inactive"},
      {"smiles": "Cc1cccc2cc(C3CC(c4ccco4)=NN3C(=O)CCC(=O)O)c(Cl)nc12", "note": "(configuration not stated)", "CPE inhibition": "inactive"},
      {"smiles": "CCOc1ccc(NS(=O)(=O)c2cc(NC(=O)CCS(=O)(=O)c3ccc(C)cc3)ccc2OC)cc1", "CPE inhibition": "0.21% (inactive)"},
      {"smiles": "Cn1cnnc1SC1c2cccc3cccc(c23)C1NS(=O)(=O)c1ccccc1", "note": "(configuration not stated)", "CPE inhibition": "0.485% (inactive)"},
      {"smiles": "Cc1nn(Cc2ccc(C(=O)N3N=C(C(F)F)CC3(O)C(F)F)o2)c(C)c1[N+](=O)[O-]", "note": "(configuration not stated)", "CPE inhibition": "0.095% (inactive)"},
      {"smiles": "Cc1cccc(CC(=O)N2CCN=C2SCc2ccc([N+](=O)[O-])cc2)c1", "CPE inhibition": "inactive"},
      {"smiles": "CC(C)(C)c1ccc(C(=O)N2CCC(=O)N(C(CO)Cc3ccccc3)CC2)cc1", "note": "(configuration not stated)", "CPE inhibition": "inactive"},
      {"smiles": "CS/C(=N\\S(=O)(=O)c1cccs1)Nc1cccc(Cl)c1C", "CPE inhibition": "inactive"},
      {"smiles": "Cc1ccc(C(C(=O)NC2CCCCC2)N(Cc2ccccc2)C(=O)Cc2c[nH]c3ccccc23)o1", "note": "(configuration not stated)", "CPE inhibition": "24.2% (active)"},
      {"smiles": "C/C(=N\\Nc1ncc(Cl)cc1Cl)c1ccc(S(=O)(=O)NCc2ccco2)cc1", "CPE inhibition": "inactive"},
      {"smiles": "CCNC(=S)N/N=C(\\C)c1cc2ccccc2o1", "CPE inhibition": "0.995% (inactive)"},
      {"smiles": "COc1ccc(CN2C(=O)C(Cc3ccccc3)Nc3ncnc(N4CCCCC4)c32)cc1", "note": "(configuration not stated)", "CPE inhibition": "2.1% (inactive)"},
      {"smiles": "O=C(CNC(=O)C1CCCCC1)Nc1cc(Cl)ccc1Cl", "CPE inhibition": "inactive"},
      {"smiles": "CCOc1ccc(NCc2nnc(SCC(=O)Nc3nc(-c4ccccc4)cs3)n2-c2ccccc2)cc1", "CPE inhibition": "0.01% (inactive)"},
      {"smiles": "COc1ccccc1NC(=O)c1c(Nc2ccccc2C)sc(C(=O)Nc2cccc(Cl)c2)c1N", "CPE inhibition": "0.08% (inactive)"},
      {"smiles": "O=C(CSc1nnc(CNC(=O)C23CC4CC(CC(C4)C2)C3)n1-c1ccccc1)Nc1ccc(F)cc1", "CPE inhibition": "6.17% (inactive)"},
      {"smiles": "Cc1ccc(-n2c(SCC(=O)N3CC(=O)Nc4ccccc43)nc3ccccc3c2=O)cc1", "CPE inhibition": "2.37% (inactive)"},
      {"smiles": "Cc1cccc(NC(=S)N(Cc2cccs2)Cc2cc3cc(C)cc(C)c3[nH]c2=O)c1", "CPE inhibition": "3.13% (inactive)"},
      {"smiles": "Cc1ccc2[nH]c(=O)c(CN(Cc3cccs3)C(=S)NCC3CCCO3)cc2c1", "note": "(configuration not stated)", "CPE inhibition": "0.245% (inactive)"},
      {"smiles": "CCOc1ccc(/C(O)=C2/C(=O)C(=O)N(CC3CCCO3)C2c2cccs2)cc1", "note": "(configuration not stated)", "CPE inhibition": "0.87% (inactive)"},
      {"smiles": "COc1ccccc1[C@@H]1C(c2cccc(Cl)c2)=NN(c2ccccc2)[C@H]1C(=O)N1CCOC1=O", "CPE inhibition": "19.3% (active)"},
      {"smiles": "O=C(NNc1ccccc1Cl)C(O)(c1cccc(C(F)(F)F)c1)c1cccc(C(F)(F)F)c1", "CPE inhibition": "20.4% (active)"},
      {"smiles": "CCOC1OC(=O)C(Cl)=C1Nc1ccc(C)cc1C", "note": "(configuration not stated)", "CPE inhibition": "0.385% (inactive)"},
      {"smiles": "Cc1ccc(-n2c(C)cc(/C=N\\NC(=O)CC(=O)NC(C)C)c2C)cc1", "CPE inhibition": "inactive"},
      {"smiles": "O=[N+]([O-])c1ccc(N2CCOCC2)cc1SCc1ccco1", "CPE inhibition": "0.08% (inactive)"},
      {"smiles": "CCN1C(=O)[C@H]2[C@@H](c3ccc(-c4ccc(Cl)c(Cl)c4)cc3)N3CCCC[C@@]3(C(=O)OC)[C@H]2C1=O", "CPE inhibition": "15.9% (active)"},
      {"smiles": "O=C(CCN1C(=O)c2ccccc2C1=O)C1=NN[C@@H]2C(=O)N(c3cccc(F)c3)C(=O)[C@H]12", "CPE inhibition": "1.32% (inactive)"},
      {"smiles": "NNC(=O)CNC(c1ccccc1)c1cc(Br)ccc1NC(=O)c1cccc(Cl)c1", "note": "(configuration not stated)", "CPE inhibition": "0.305% (inactive)"}
    ]}
  ]
}
